Results taken from PubChem BioAssay (NCI).
About 83,000 compounds went through this panel and 20% of them were active in at least one assay; those are over-represented in the sample as a whole.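 Step 1: grow cells in 96-well plates. Step 2: add test compound at a single concentration. Step 3: incubate 48 h. Step 4: record percent growth.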 Active and inactive are the calls of the source. The calls were made as follows: active = growth percent below 10; inactive = the rest.

Experiments:
Assay in all cases: NCI-60 one-dose screen, 48 h (100 = growth as untreated, 0 = no growth, -100 = all killed)
Settings in all cases: 10 µM unless noted
SK-MEL-2 melanoma = tested on: SK-MEL-2 melanoma
UO-31 renal = tested on: UO-31 renal
TK-10 renal = tested on: TK-10 renal
ACHN renal = tested on: ACHN renal
A498 renal = tested on: A498 renal
CCRF-CEM leukemia = tested on: CCRF-CEM leukemia
MOLT-4 leukemia = tested on: MOLT-4 leukemia
EKVX NSCLC = tested on: EKVX NSCLC
SN12C renal = tested on: SN12C renal
CAKI-1 renal = tested on: CAKI-1 renal

Measured: growth

OCC1C2C=CC(C2)C1CO (stereo not given)
inactive: SK-MEL-2 melanoma 114% | UO-31 renal 93.1% | TK-10 renal 112% | ACHN renal 105% | A498 renal 92.5% | CCRF-CEM leukemia 126% | MOLT-4 leukemia 97.9%

OCCNCCNc1c2ccccc2nc2ccccc12
inactive: EKVX NSCLC 109% | SN12C renal 52.2% | UO-31 renal 65.4% | TK-10 renal 82.7% | ACHN renal 65.3% | CAKI-1 renal 94.9% | A498 renal 83% | CCRF-CEM leukemia 65.4%

Nc1cc2nc3ccccc3sc-2cc1=O
inactive: SK-MEL-2 melanoma 89.4% | SN12C renal 60.7% | UO-31 renal 42.8% | TK-10 renal 137% | ACHN renal 65.5% | A498 renal 106% | CCRF-CEM leukemia 18.4% | MOLT-4 leukemia 61.4%

COc1cc(-c2cc(-c3nc4ccc(Cl)cc4[nH]3)[nH]n2)cc(OC)c1OC
inactive: SK-MEL-2 melanoma 55.8% | SN12C renal 68.3% | UO-31 renal 20.6% | TK-10 renal 67.1% | ACHN renal 51.9% | CAKI-1 renal 35.1%
active: CCRF-CEM leukemia 7.12%

COc1ccc(-c2nn(-c3ccccc3)cc2/C=C2\SC(=O)NC2=O)cc1
inactive: SK-MEL-2 melanoma 100% | SN12C renal 90.8% | UO-31 renal 80% | TK-10 renal 99.7% | ACHN renal 96% | CAKI-1 renal 83.2% | A498 renal 72% | CCRF-CEM leukemia 91.9% | MOLT-4 leukemia 96.4%

O=C(NCc1cccc(C(F)(F)F)c1)[C@H](CCC(=O)N1CCN(C2CCCCC2)CC1)N1C(=O)[C@@H](N2C(=O)OC[C@@H]2c2ccccc2)[C@H]1/C(Cl)=C/c1ccccc1
inactive: EKVX NSCLC 53.8% | SN12C renal 37.1% | UO-31 renal 27.5% | TK-10 renal 40.8% | ACHN renal 58.4% | CAKI-1 renal 62.4% | A498 renal 46.9% | CCRF-CEM leukemia 33.9% | MOLT-4 leukemia 21.4%

CCCCN(CC)CCCCCCCCCCN1CCCc2cc(OC)ccc21
inactive: SK-MEL-2 melanoma 92.8% | UO-31 renal 24.4% | TK-10 renal 87.8% | ACHN renal 76.7% | A498 renal 75.9%
active: CAKI-1 renal 6.91% | CCRF-CEM leukemia 7.28% | MOLT-4 leukemia -19.6%

CC(=O)OCC1OC(OC2=C(CC=C(Cl)Cl)C(=O)c3ccccc3C2=O)C(OC(C)=O)C(OC(C)=O)C1OC(C)=O (stereo not given)
inactive: SK-MEL-2 melanoma 61.3% | SN12C renal 85.8% | UO-31 renal 69.3% | TK-10 renal 117% | ACHN renal 59.9% | A498 renal 75.4%
active: CCRF-CEM leukemia -19.3%

COc1cc(C2CC(=O)c3c(C)nn(-c4nc5ccccc5[nH]4)c3C2)cc(OC)c1OC (stereo not given)
inactive: SK-MEL-2 melanoma 91.2% | SN12C renal 75.9% | UO-31 renal 91.1% | TK-10 renal 45.3% | ACHN renal 59.1% | A498 renal 56.5% | CCRF-CEM leukemia 104% | MOLT-4 leukemia 102%

O=C(/C=C\c1cccc([N+](=O)[O-])c1)c1ccccc1
active: UO-31 renal -64.5% | ACHN renal -50.1% | CCRF-CEM leukemia -23.9%
inactive: SK-MEL-2 melanoma 100% | SN12C renal 97.2% | TK-10 renal 68.1% | A498 renal 91.4% | MOLT-4 leukemia 18.9%

CCOC(=O)CC(C)=N
inactive: SK-MEL-2 melanoma 111% | SN12C renal 103% | UO-31 renal 98.5% | ACHN renal 109% | CAKI-1 renal 111% | CCRF-CEM leukemia 118% | MOLT-4 leukemia 106%

CCCCCCCCCCCCS(=O)CC(C)O (stereo not given)
inactive: SK-MEL-2 melanoma 112% | SN12C renal 106% | UO-31 renal 95.3% | TK-10 renal 125% | ACHN renal 105% | CAKI-1 renal 110% | CCRF-CEM leukemia 101% | MOLT-4 leukemia 96.7%

O=C(/C=C/c1ccc(B(O)O)cc1)/C=C/c1ccc(B(O)O)cc1
inactive: SK-MEL-2 melanoma 110% | SN12C renal 57.5% | TK-10 renal 99.3% | ACHN renal 86.8% | A498 renal 71.1% | CCRF-CEM leukemia 25% | MOLT-4 leukemia 51%
active: UO-31 renal -72.3%

CN1CCN(Cc2ccc(NC(=O)c3cncc(C#Cc4cncc5nccnc45)c3)cc2C(F)(F)F)CC1
inactive: EKVX NSCLC 71.2% | SN12C renal 31.7% | UO-31 renal 20.4% | TK-10 renal 96% | ACHN renal 24% | CAKI-1 renal 22.2% | A498 renal 21.4% | CCRF-CEM leukemia 58.2% | MOLT-4 leukemia 37%

COc1ccc(/C=C2\N=C3Sc4cc(Cl)ccc4C(=O)N3C2=O)cc1
inactive: SN12C renal 96.3% | UO-31 renal 65% | TK-10 renal 107% | ACHN renal 92.1% | CAKI-1 renal 73.8% | A498 renal 108% | CCRF-CEM leukemia 93.4% | MOLT-4 leukemia 93.6%

NC1=CC(=O)C(=O)c2ccccc21
inactive: EKVX NSCLC 76.2% | SN12C renal 84.2% | UO-31 renal 71.3% | TK-10 renal 114% | ACHN renal 85.2% | CAKI-1 renal 91.3% | A498 renal 101% | CCRF-CEM leukemia 93% | MOLT-4 leukemia 74.1%

O=C(O)c1ccc2c(c1Sc1ccccc1)C(=O)c1ccccc1C2=O
inactive: SN12C renal 96.6% | UO-31 renal 77% | TK-10 renal 86.5% | ACHN renal 95.3% | CAKI-1 renal 84.4% | A498 renal 114% | CCRF-CEM leukemia 91.9% | MOLT-4 leukemia 113%

O=C(CCN1CCOCC1)Nc1ccc(Cn2nnc3c2C(=O)c2nnn(Cc4ccc(NC(=O)CCN5CCOCC5)cc4)c2C3=O)cc1
inactive: UO-31 renal 108% | TK-10 renal 123% | ACHN renal 96.6% | CAKI-1 renal 90.6% | A498 renal 71.8%
active: SN12C renal -40.7% | CCRF-CEM leukemia -15.4%

O=C(CCCN1CCOCC1)Nc1ccc(Cn2nnc3c2C(=O)c2nnn(Cc4ccc(NC(=O)CCCN5CCOCC5)cc4)c2C3=O)cc1
inactive: UO-31 renal 103% | TK-10 renal 116% | ACHN renal 97.9% | CAKI-1 renal 88.6% | A498 renal 102%
active: SN12C renal -40.7% | CCRF-CEM leukemia -3.08% | MOLT-4 leukemia -21.5%

CN(C)CCOc1ccc(-c2nc3ccc(-c4nc5ccc(N6CCN(C)CC6)cc5[nH]4)cc3[nH]2)cc1
inactive: SN12C renal 63.5% | UO-31 renal 103% | TK-10 renal 90.7% | ACHN renal 111% | CAKI-1 renal 89.6% | A498 renal 35.3% | CCRF-CEM leukemia 85.4% | MOLT-4 leukemia 92%

CCOc1ccc(Nc2nc(-c3c(C)nc4ncccn34)cs2)cc1
inactive: SN12C renal 14.3% | UO-31 renal 33.9% | TK-10 renal 54.1% | ACHN renal 20.5% | CAKI-1 renal 34.1%
active: A498 renal -17.2% | CCRF-CEM leukemia -4.93% | MOLT-4 leukemia 8.54%

CCOC(=O)c1cnc2ccc(Br)cc2c1Nc1cccc(S(=O)(=O)NC)c1
inactive: EKVX NSCLC 96.2% | SN12C renal 103% | UO-31 renal 80.4% | TK-10 renal 114% | ACHN renal 98.3% | CAKI-1 renal 87.4% | A498 renal 77.7% | CCRF-CEM leukemia 105% | MOLT-4 leukemia 115%

COc1cc2cc(COc3nccc(-c4ccc(Cl)cc4)n3)c(=O)[nH]c2cc1OC
inactive: EKVX NSCLC 91% | SN12C renal 69.3% | UO-31 renal 67.2% | TK-10 renal 100% | ACHN renal 102% | CAKI-1 renal 86.5% | A498 renal 76.6% | MOLT-4 leukemia 42.1%
active: CCRF-CEM leukemia -20.5%

COc1ccccc1/C=C(/C(=O)c1ccccc1)c1ccccc1
inactive: EKVX NSCLC 109% | SN12C renal 102% | UO-31 renal 75.4% | TK-10 renal 119% | ACHN renal 99.8% | CAKI-1 renal 92.8% | A498 renal 111% | CCRF-CEM leukemia 104% | MOLT-4 leukemia 75.1%

COc1ccc(CN(c2ccc(C)cc2)C2OC(=O)c3ccccc32)cc1OC (stereo not given)
inactive: SN12C renal 99.1% | UO-31 renal 94.3% | TK-10 renal 107% | ACHN renal 95% | CAKI-1 renal 99.1% | A498 renal 79.4% | CCRF-CEM leukemia 91.3% | MOLT-4 leukemia 98.6%

CC(C)[C@@H]1CC[C@]2(C(=O)NCCCCN=C(N)N)CC[C@]3(C)[C@H](CC[C@@H]4[C@@]5(C)CCC(=O)C(C)(C)[C@@H]5CC[C@]43C)[C@@H]12
inactive: SN12C renal 60.7% | UO-31 renal 82.6% | TK-10 renal 88.7% | ACHN renal 79.6% | CAKI-1 renal 96.7% | A498 renal 111% | CCRF-CEM leukemia 37.6% | MOLT-4 leukemia 38.6%

O=S(=O)(NCCCNc1cc(-c2cn(-c3ccccc3)nc2-c2ccccc2)ccn1)c1ccc(C(F)(F)F)cc1
inactive: EKVX NSCLC 46.4% | SN12C renal 63% | UO-31 renal 40.4% | TK-10 renal 72.3% | CAKI-1 renal 52.4% | A498 renal 70.6% | CCRF-CEM leukemia 50.2% | MOLT-4 leukemia 29.4%

c1ccc(-c2nc(N3CCOCC3)c3c4c(sc3n2)CCCCC4)nc1
inactive: EKVX NSCLC 50.1% | SN12C renal 69% | UO-31 renal 35.7% | TK-10 renal 45.1% | ACHN renal 65.1% | CAKI-1 renal 46.2% | CCRF-CEM leukemia 79.9% | MOLT-4 leukemia 58.9%

c1ccc2sc(SCCCn3ccnc3)nc2c1
inactive: EKVX NSCLC 90.5% | SN12C renal 84.2% | UO-31 renal 84.9% | TK-10 renal 84.2% | ACHN renal 100% | CAKI-1 renal 98% | CCRF-CEM leukemia 81.6% | MOLT-4 leukemia 95.6%

COc1ccc2nc3cc(Cl)ccc3c(N3CCN(c4ccnc(N5CCN(C)CC5)n4)CC3)c2c1
active: TK-10 renal 8.16% | CCRF-CEM leukemia -27.9% | MOLT-4 leukemia -24%
inactive: SN12C renal 36.9% | UO-31 renal 51.2% | ACHN renal 36.9% | CAKI-1 renal 49.7% | A498 renal 68.1%

Cn1cc(-c2csc(-c3cn(C)c4ncccc34)n2)c2ccccc21
inactive: SN12C renal 56.4% | UO-31 renal 51.2% | TK-10 renal 50.3% | ACHN renal 57.4% | CAKI-1 renal 35.1% | CCRF-CEM leukemia 10.1% | MOLT-4 leukemia 14.6%
active: A498 renal -0.625%
